Experimental data published in PubChem BioAssay (EPA / NIEHS).
Calls of active or inactive are those of the source. The calls were made as follows: active = hit-call score of the fitted dose curve at least 0.9, where 1 is the maximum; inactive = score below 0.9.

Legend:
[1] = read-out: Thrombomodulin, THBD (gene 7056); experiment: BSK_CASM3C_Thrombomodulin: BioMAP Diversity Plus: CASM3C Assay for Thrombomodulin Biomarker Activity (AID 2283051); conditions: primary human coronary artery smooth muscle cells; actives raise or lower the signal;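 also: thrombomodulin protein level measured by ELISA 24 h after dosing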
[2] = read-out: Tissue Factor, F3 (gene 2152); experiment: BSK_CASM3C_TissueFactor: BioMAP Diversity Plus: CASM3C Assay for Tissue Factor Biomarker Activity (AID 2283052); conditions: primary human coronary artery smooth muscle cells; actives raise or lower the signal;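 also: cell surface tissue factor protein level read by ELISA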
[3] = read-out: Interferon-gamma inducible Protein 10 (IP10), CXCL10 (gene 3627); experiment: BSK_hDFCGF_IP10: BioMAP Diversity Plus: hDFCGF Assay for Interferon-gamma inducible Protein 10 (IP10) Biomarker Activity (AID 2283053); conditions: primary human foreskin fibroblasts; actives raise or lower the signal
In short: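 IP-10 levels, quantified by ELISA, are taken from human foreskin fibroblast cultures 24 h after chemical treatment, with DMSO serving as negative control and baseline for bidirectional analysis.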

[4] = read-out: Urokinase-type plasminogen activator receptor (uPAR), PLAUR (gene 5329); experiment: BSK_CASM3C_uPAR: BioMAP Diversity Plus: CASM3C Assay for Urokinase-type plasminogen activator receptor (uPAR) Biomarker Activity (AID 2283054); conditions: primary human coronary artery smooth muscle cells; actives raise or lower the signal;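 also: cell-surface uPAR protein level quantified by ELISA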
[5] = read-out: Vascular cell adhesion molecule 1 (VCAM1), VCAM1 (gene 7412); experiment: BSK_CASM3C_VCAM1: BioMAP Diversity Plus: CASM3C Assay for Vascular cell adhesion molecule 1 (VCAM1) Biomarker Activity (AID 2283055); conditions: primary human coronary artery smooth muscle cells; actives raise or lower the signal;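 also: VCAM-1 protein level quantified by ELISA on the cells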
[6] = read-out: Collagen III, COL3A1 (gene 1281); experiment: BSK_hDFCGF_CollagenIII: BioMAP Diversity Plus: hDFCGF Assay for Collagen III Biomarker Activity (AID 2283056); conditions: primary human foreskin fibroblasts; actives raise or lower the signal
In short: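 Cells: human foreskin fibroblasts, primary. Dosing followed by 24 h incubation, then ELISA for collagen III. Both increases and decreases scored relative to DMSO.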

[7] = read-out: Epidermal growth factor receptor (EGFR), EGFR (gene 1956); experiment: BSK_hDFCGF_EGFR: BioMAP Diversity Plus: hDFCGF Assay for Epidermal growth factor receptor (EGFR) Biomarker Activity (AID 2283057); conditions: primary human foreskin fibroblasts; actives raise or lower the signal
In short: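 Measured by ELISA: EGFR levels on primary human foreskin fibroblasts 24 h after chemical treatment, analysed relative to DMSO with bidirectional fitting.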

[8] = read-out: Interleukin-8 (IL8), CXCL8 (gene 3576); experiment: BSK_hDFCGF_IL8: BioMAP Diversity Plus: hDFCGF Assay for Interleukin-8 (IL8) Biomarker Activity (AID 2283058); conditions: primary human foreskin fibroblasts; actives raise or lower the signal
In short: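 IL-8 levels from compound-treated primary human fibroblasts were read by ELISA at 24 h, with DMSO serving as baseline for bidirectional fitting.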

[9] = read-out: Macrophage colony-stimulating factor (MCSF), CSF1 (gene 1435); experiment: BSK_hDFCGF_MCSF: BioMAP Diversity Plus: hDFCGF Assay for Macrophage colony-stimulating factor (MCSF) Biomarker Activity (AID 2283060); conditions: primary human foreskin fibroblasts; actives raise or lower the signal
In short: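 M-CSF levels, determined by ELISA, are taken at 24 h after dosing human skin fibroblasts. Responses in either direction are fitted with DMSO serving as the baseline.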

[10] = BSK_hDFCGF_SRB: Viability Assessment in the BioMAP Diversity Plus: hDFCGF Assay (AID 2283061); conditions: primary human foreskin fibroblasts;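 also: cells exposed to compound for 24 h before the read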
In short: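 Cells were dosed with test chemical, cultured 24 h, fixed with 10% TCA, then stained with 0.1% SRB and read at 560 nm. The fibroblasts were human foreskin primary cells, and DMSO served as baseline.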

[11] = read-out: TIMP metallopeptidase inhibitor 1 (TIMP1), TIMP1 (gene 7076); experiment: BSK_hDFCGF_TIMP1: BioMAP Diversity Plus: hDFCGF Assay for TIMP metallopeptidase inhibitor 1 (TIMP1) Biomarker Activity (AID 2283062); conditions: primary human foreskin fibroblasts; actives raise or lower the signal
In short: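 Fibroblasts from human foreskin are treated with test chemical and harvested at 24 h. TIMP-1 is quantified by ELISA, and gain or loss of signal is scored against DMSO.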

[12] = read-out: Monokine induced gamma interferon (MIG), CXCL9 (gene 4283); experiment: BSK_hDFCGF_MIG: BioMAP Diversity Plus: hDFCGF Assay for Monokine induced gamma interferon (MIG) Biomarker Activity (AID 2283063); conditions: primary human foreskin fibroblasts; actives raise or lower the signal
In short: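 MIG signal, determined by ELISA, reflects 24 h chemical exposure of human skin primary fibroblasts. DMSO serves as negative control and baseline.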

[13] = read-out: Matrix Metallopeptidase 1 (MMP1), MMP1 (gene 4312); experiment: BSK_hDFCGF_MMP1: BioMAP Diversity Plus: hDFCGF Assay for Matrix Metallopeptidase 1 (MMP1) Biomarker Activity (AID 2283064); conditions: primary human foreskin fibroblasts; actives raise or lower the signal
In short: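 Primary human foreskin fibroblasts in the hDFCGF system were dosed with test chemical, and MMP1 was measured by ELISA 24 h later. Values come from bidirectional curve fitting against the DMSO baseline.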

[14] = read-out: Vascular cell adhesion molecule 1 (VCAM1), VCAM1 (gene 7412); experiment: BSK_hDFCGF_VCAM1: BioMAP Diversity Plus: hDFCGF Assay for Vascular cell adhesion molecule 1 (VCAM1) Biomarker Activity (AID 2283065); conditions: primary human foreskin fibroblasts; actives raise or lower the signal;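 as to AC50: VCAM-1 protein level quantified by ELISA after 24 h chemical exposure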
In short: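 Cells are dosed, cultured for 24 h, then VCAM-1 is quantified by ELISA; signal increases and decreases are both fitted relative to DMSO.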

[15] = read-out: Plasminogen activator inhibitor-1 (PAI1), SERPINE1 (gene 5054); experiment: BSK_hDFCGF_PAI1: BioMAP Diversity Plus: hDFCGF Assay for Plasminogen activator inhibitor-1 (PAI1) Biomarker Activity (AID 2283066); conditions: primary human foreskin fibroblasts; actives raise or lower the signal
In short: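 PAI-1 levels, determined by ELISA, served as the endpoint in human foreskin fibroblast cultures exposed to compound for 24 h, with DMSO as baseline.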

[16] = read-out: Intercellular Adhesion Molecule 1 (ICAM1), ICAM1 (gene 3383); experiment: BSK_KF3CT_ICAM1: BioMAP Diversity Plus: KF3CT Assay for Intercellular Adhesion Molecule 1 (ICAM1) Biomarker Activity (AID 2283067); conditions: primary human keratinocytes with fibroblasts; actives raise or lower the signal
In short: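 Dose the keratinocyte/fibroblast co-culture, wait 24 h, measure ICAM-1 by ELISA, then fit increases or decreases against DMSO. Cytotoxicity is checked in parallel cultures by SRB total-protein staining.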

[17] = read-out: Interferon-gamma inducible Protein 10 (IP10), CXCL10 (gene 3627); experiment: BSK_KF3CT_IP10: BioMAP Diversity Plus: KF3CT Assay for Interferon-gamma inducible Protein 10 (IP10) Biomarker Activity (AID 2283068); conditions: primary human keratinocytes with fibroblasts; actives raise or lower the signal
In short: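 Human keratinocyte plus foreskin fibroblast primary co-culture exposed to test chemical for 24 h; IP-10 measured by ELISA. Concentration-response fitted bidirectionally against DMSO control as baseline.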

[18] = BSK_KF3CT_SRB: Viability Assessment in the BioMAP Diversity Plus: KF3CT Assay (AID 2283069); conditions: primary human keratinocytes with fibroblasts;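 also: total protein by sulforhodamine B staining as a cytotoxicity measure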
In short: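 Human primary keratinocyte plus foreskin fibroblast co-culture exposed to chemicals for 24 h. Total protein measured by 0.1% sulforhodamine B staining after 10% TCA fixation, read at 560 nm; bidirectional fitting versus DMSO baseline.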

[19] = read-out: Interleukin-1 alpha (IL1a), IL1A (gene 3552); experiment: BSK_KF3CT_IL1a: BioMAP Diversity Plus: KF3CT Assay for Interleukin-1 alpha (IL1a) Biomarker Activity (AID 2283070); conditions: primary human keratinocytes with fibroblasts; actives raise or lower the signal
In short: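 Human keratinocyte plus foreskin fibroblast primary co-culture, sampled 24 h after chemical dosing. IL-1a measured by ELISA; responses fitted bidirectionally against DMSO baseline (negative control), so gain or loss of signal both count.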

Measured: AC50

C=C(C)[C@H]1CC=C(C)C(=O)C1
inactive: all assays above

C=C(C)C(=O)OCCOCCOCCOCCOC(=O)C(=C)C
inactive: all assays above

CC(C)(C)CC(C)(C)c1ccc(OCCOCC[N+](C)(C)Cc2ccccc2)cc1
active: [1] 6.62 µM | [2] 5 µM | [3] 8.05 µM | [4] 7.34 µM | [5] 8.31 µM | [6] 2.22 µM | [8] 5 µM | [9] 6.64 µM | [10] 6.6 µM | [11] 5 µM | [12] 7.5 µM | [13] 5 µM | [14] 6.9 µM | [15] 5 µM | [16] 9.07 µM | [17] 7.61 µM | [18] 6.61 µM | [19] 8.08 µM
inactive: [7]

CC(CN=Cc1ccccc1O)N=Cc1ccccc1O (centres undefined)
inactive: all assays above

CC=Cc1ccc(OCC)c(O)c1
inactive: all assays above

CCN(CC)C(=O)N(CC)CC
inactive: all assays above
